Source: PubChem BioAssay (Johns Hopkins Ion Channel Center)
Only some compounds are listed: those with a hit (about 1.6% of all), similar ones and a draw of the others.
KCNQ2 block: blocks the rat KCNQ2 potassium channel; AID 2156; hit rate 1.1% among 310,000; CHO-K1 KCNQ2, FluxOR thallium flux, 20 min; active compounds read low; O88943; B-score at 10 µM;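 active = fluorescence ratio B-score at most minus 3 library SDs, with starting brightness B-score within 2 library SDs, cut at about -5.5 in these data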
KCNQ2 pot: potentiators of rat KCNQ2 potassium channel; hit rate 0.54% among 310,000; CHO-K1 KCNQ2, FluxOR thallium flux fluorescence; active compounds read high; O88943; B-score at 10 µM; AID 2239;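 active = fluorescence ratio B-score at least 3 SD of library B-scores, with initial fluorescence B-score within 3 of them, cut at about 5.3 in these data; same plate scores as AID 2156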;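 also: B-score of peak minus minimum over baseline fluorescence ratio after K+ and Tl+ stimulus; positive B-score means potentiation of KCNQ2 with more thallium influx and brighter signal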
Kir21 conf inh: confirmation of mouse Kir2.1 potassium channel inhibitors | Tl flux remaining, % of negative control (active compounds read low), % at 10 µM | hit rate 41% among 2,300 | shares compounds with KCNQ2 pot | Kir2.1-expressing cells, FluxOR thallium flux fluorescence; active compounds read low;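 active = Primary-screen hit whose thallium flux fell at least 3 control SD below untreated wells in both duplicates, with normal baseline fluorescence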
HEK293 Tl flux: counter-screen for Kir2.1 inhibitors: effect in parental HEK293 cells; shares compounds with KCNQ2 pot; FluxOR thallium flux fluorescence; 0% = unstimulated blank wells; FluxOR signal as % of negative control (100 = no effect), % at 10 µM; hit rate 19% among 2,300; AID 2105;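 active = dye signal at least 3 control SD above or below untreated wells in both duplicates, raw fluorescence within 3, either direction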;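 also: percent is based on the flux ratio of peak minus minimum fluorescence over baseline F0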
CHO-K1 Tl ctr: parental CHO-K1 activity in KCNQ2 potentiator counter-screen; shares compounds with KCNQ2 pot; parental CHO-K1 cells, FluxOR thallium flux fluorescence; zero = vehicle mean+3SD, 100% = vehicle-minus-blank window; activity increase over 3SD of controls, % at 10 µM; hit rate 43% among 1,200; AID 2282;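 active = signal rise of at least 3 SD above the untreated control mean, in both duplicate wells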;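 also: counter screen of KCNQ2 potentiator hits so any rise reflects channel-independent effects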
KCNQ1 sel pot: selectivity of KCNQ2 potentiators: effect on human KCNQ1 | AID 2283 | CHO KCNQ1 stable, FluxOR thallium flux fluorescence; beyond 3SD, as % of vehicle-control signal | activation over 3SD threshold, % at 10 µM | hit rate 28% among 1,200 | shares compounds with KCNQ2 pot;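 active = fluorescence ratio rise of at least 3 SD of vehicle wells above their mean, in both replicate wells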
KCNQ2 pot confirm: rat KCNQ2 channel potentiator confirmation. AID 2287. CHO-KCNQ2 cells, FluxOR thallium flux fluorescence. shares compounds with KCNQ2 pot. hit rate 68% among 1,200. potentiation, less the hit threshold, % at 10 µM;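 active = fluorescence ratio rising 3 SD or more over the vehicle control mean in both replicates, plus primary screen hit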;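 also: peak minus minimum thallium fluorescence divided by baseline after K/Tl stimulus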
Kir21 spec: tests whether KCNQ2 potentiators also affect mouse Kir2.1 | AID 2345 | activity over 3SD threshold, % at 10 µM | hit rate 2% among 1,200 | shares compounds with KCNQ2 pot | HEK293 Kir2.1, FluxOR thallium flux fluorescence;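 active = fluorescence ratio rise of at least 3 SD above the vehicle-control mean, seen in both replicates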
KCNQ2 W236L pot: potentiates the retigabine-insensitive rat KCNQ2 W236L mutant channel | AID 2558 | CHO KCNQ2-W236L, automated patch clamp current | hit rate 10% among 940 | current increase over 3SD of negative controls (%), active compounds read high, % at 25 µM | shares compounds with KCNQ2 pot;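 active = current increase at least 3 SD of the untreated controls above them in both duplicate recordings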
Target sequence (O88943 whole entry W236L, looked up): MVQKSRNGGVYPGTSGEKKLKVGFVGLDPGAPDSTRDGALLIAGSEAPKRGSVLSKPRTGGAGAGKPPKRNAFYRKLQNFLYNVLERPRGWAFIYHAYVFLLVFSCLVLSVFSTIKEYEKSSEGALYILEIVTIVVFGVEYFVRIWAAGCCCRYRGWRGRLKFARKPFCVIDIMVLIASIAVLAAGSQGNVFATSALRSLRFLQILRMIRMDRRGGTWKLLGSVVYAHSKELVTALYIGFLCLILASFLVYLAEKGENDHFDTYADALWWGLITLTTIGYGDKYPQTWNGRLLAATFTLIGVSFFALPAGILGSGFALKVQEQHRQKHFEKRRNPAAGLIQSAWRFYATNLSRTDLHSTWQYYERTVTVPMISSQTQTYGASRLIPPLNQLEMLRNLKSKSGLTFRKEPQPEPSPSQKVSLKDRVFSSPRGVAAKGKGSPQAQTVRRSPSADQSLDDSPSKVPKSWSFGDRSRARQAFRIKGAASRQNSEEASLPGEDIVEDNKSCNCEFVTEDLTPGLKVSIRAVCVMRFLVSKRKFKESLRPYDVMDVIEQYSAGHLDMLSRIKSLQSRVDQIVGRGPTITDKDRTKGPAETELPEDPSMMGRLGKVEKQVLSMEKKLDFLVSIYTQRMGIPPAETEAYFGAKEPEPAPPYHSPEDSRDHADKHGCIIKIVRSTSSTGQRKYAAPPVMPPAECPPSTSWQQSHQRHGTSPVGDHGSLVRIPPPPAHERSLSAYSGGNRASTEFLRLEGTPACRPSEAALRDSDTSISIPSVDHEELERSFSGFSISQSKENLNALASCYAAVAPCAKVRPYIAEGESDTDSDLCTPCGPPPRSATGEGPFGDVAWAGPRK
A number is an active result; . = inactive; / = no result given.

SMILES | KCNQ2 block | KCNQ2 pot | Kir21 conf inh | HEK293 Tl flux | others
Cc1cc(C)c(S(=O)(=O)Nc2ccc(O)cc2)cc1C | . | 10 | / | / | CHO-K1 Tl ctr=.;KCNQ1 sel pot=1.5;KCNQ2 pot confirm=40;Kir21 spec=.;KCNQ2 W236L pot=.
CN(c1ccc(C(=O)Nc2ccc(CC#N)cc2)cc1)S(C)(=O)=O | . | / | / | /
COc1ccc(N/N=C(C)/C(=N/O)C(=O)Nc2ccccc2)cc1 | . | / | / | /
O=CC1=C(c2ccccc2)Oc2ccccc2O1 | . | / | 52% | .
CC(Oc1ccc2ccccc2c1)C(=O)NNC(=O)Nc1ccccc1 (stereo unspecified) | . | . | / | /
Cc1ccc(Cl)cc1N1CCN(C(=S)NCc2ccco2)CC1 | . | / | / | /
CCOc1ccc(CNc2nc3ccccc3n2CCN2CCOCC2)cc1 | . | / | / | /
CN(C)S(=O)(=O)c1ccc(N2CCCC2)c(C(=O)NNC(=O)COc2ccccc2Cl)c1 | . | / | / | /
C=CCOc1ccc(/C=C/C(=O)OCC(=O)NCc2ccco2)cc1 | . | . | / | /
CC(NC(=O)/C=C/c1ccccc1)c1ccccc1 (stereo unspecified) | . | 16.8 | . | . | CHO-K1 Tl ctr=2.8;KCNQ1 sel pot=19.7;KCNQ2 pot confirm=29.6;Kir21 spec=.;KCNQ2 W236L pot=.
Cc1sc2nc(-c3ccncc3)[nH]c(=O)c2c1-c1ccccc1 | . | . | / | /
CCS(=O)(=O)n1nc(NCc2cccc(OC)c2)nc1NCc1cccc(OC)c1 | . | 14.7 | / | / | CHO-K1 Tl ctr=77.6;KCNQ1 sel pot=.;KCNQ2 pot confirm=.;Kir21 spec=.
Cc1cccc(CSc2nnc(CCNC(=O)OC(C)(C)C)o2)c1 | . | / | 33.0% | .
COc1ccc(CCNC(=O)CCn2c(=O)c3cccn3c3cccnc32)cc1OC | . | . | / | /
O=C(N/C=C\c1ccccc1)NCc1ccc(Cl)cc1Cl | . | / | / | /
CN1CCN(c2nc(-c3ccccc3)c3cc(Cl)ccc3n2)CC1 | . | / | 60% | .
COc1ccc(N2C(=O)CSC2c2ccccc2F)c(OC)c1 (stereo unspecified) | . | . | / | /
Cc1ccc(NC(=S)NCc2ccc(F)cc2)c(C)c1 | . | 5.5 | . | . | CHO-K1 Tl ctr=.;KCNQ1 sel pot=.;KCNQ2 pot confirm=42;Kir21 spec=.;KCNQ2 W236L pot=.
Cc1ccccc1NC(=S)NC(NC(=O)COc1ccccc1)C(Cl)(Cl)Cl (stereo unspecified) | . | / | / | /
Cc1ccccc1C(=O)O/N=C(\N)c1ccccc1 | . | / | / | /
Nc1cc(Cl)nnc1Cl | . | / | / | /
COc1ccc(C2CC(c3ccccc3)=NN2C(=O)c2ccc(F)cc2)cc1 (stereo unspecified) | . | . | / | /
CC(C)(Oc1ccc(Cl)cc1)C(=O)OCC(=O)NCCc1ccccc1 | . | . | 61.5% | .
COc1ccc(C)cc1NC(=O)C(CCS(C)(=O)=O)NC(C)=O (stereo unspecified) | . | / | / | /
CN1CCN(NC(=O)COc2cccc(C(F)(F)F)c2)CC1 | . | / | / | /
SMILES | KCNQ2 block | KCNQ2 pot | Kir21 conf inh | HEK293 Tl flux | others
CC(C)C[C@H](NC(=O)N1CCn2c1nc1ccccc12)C(=O)NCCc1ccccc1 | . | / | / | /
Oc1c(Br)cc(Br)cc1CNc1cccc2cccnc12 | . | 8.76 | . | . | CHO-K1 Tl ctr=2.2;KCNQ1 sel pot=.;KCNQ2 pot confirm=.;Kir21 spec=.
COCCCNC(=O)c1cn(CC(C)C)c(=O)c2c1c1ccccc1n2C | . | . | / | /
COCCn1cnc2c(c1=O)c1nc3ccccc3nc1n2/N=C/c1cccc(OC)c1 | . | / | / | /
O=c1ccc(Cl)cn1Cc1ccccc1F | . | / | / | /
C=CCn1c(=S)[nH]c2ccc(Br)cc2c1=O | . | 5.9 | . | . | CHO-K1 Tl ctr=.;KCNQ1 sel pot=.;KCNQ2 pot confirm=.;Kir21 spec=.;KCNQ2 W236L pot=.
O=[N+]([O-])C1C(c2ccccc2)=NOC1c1ccccc1O (stereo unspecified) | . | . | / | /
Cc1cccc(NC(=O)CC(=O)Nc2cccc(C)c2)c1 | . | / | / | /
Cc1ccc(C)c(NC(=S)NNC(=O)c2csc3c2CCC(C)C3)c1 (stereo unspecified) | . | 6.62 | . | 171.0% | CHO-K1 Tl ctr=.;KCNQ1 sel pot=.;KCNQ2 pot confirm=.;Kir21 spec=.;KCNQ2 W236L pot=.
COc1cccc(CNC(=O)CSCc2cnn(-c3ccccc3)c2-n2cccc2)c1 | . | / | . | .
COC(=O)c1c(NS(=O)(=O)Cc2ccccc2)sc2c1CCCC2 | . | 13 | . | 235.5% | CHO-K1 Tl ctr=109.5;KCNQ1 sel pot=.;KCNQ2 pot confirm=45.2;Kir21 spec=.;KCNQ2 W236L pot=.
COc1ccccc1OCC(=O)Nc1ccccc1C(=O)N1CCCC1 | . | . | / | /
Cc1ccc(/C=C/C(=O)c2ccccc2)cc1 | . | / | / | /
COCCn1c(=NC(=O)/C=C/c2ccccc2)sc2cc(NC(C)=O)ccc21 | . | . | / | /
CN1C(N)=NC(=O)/C1=C\c1ccc(Br)cc1 | . | / | / | /
CN(/N=C/c1cccnc1)c1cnc2ccccc2n1 | . | . | / | /
O=S(=O)(c1ccc(F)cc1)N1CCCc2ccccc21 | . | / | 71% | .
CC(NCC1(N2CCOCC2)CCCCC1)C(=O)Nc1ccc(Cl)cc1Cl (stereo unspecified) | . | / | / | /
O=C(O)CN1CCCC1=Nc1ccccc1 | . | / | / | /
Cc1ccc(OCC(O)CNC2CCCC2)c(C)c1 (stereo unspecified) | . | / | / | /
Cc1ccc(CNc2nc3ccccc3n2C)cc1 | . | / | 36% | .
CC(C)(C)OC(=O)NCCc1nnc(SCc2cccc(Cl)c2)o1 | . | / | 26.5% | .
Cc1ccc(S(=O)(=O)c2c(C)cc(C)nc2Oc2cccc(C)c2C)cc1 | . | / | / | /
CCC1(C)Cc2c(sc3nc(SC)[nH]c(=S)c23)CO1 (stereo unspecified) | . | 15 | . | 456% | CHO-K1 Tl ctr=.;KCNQ1 sel pot=32;KCNQ2 pot confirm=82;Kir21 spec=0.1;KCNQ2 W236L pot=.
CCOc1cc(CNCCO)cc(Br)c1OCc1ccccc1 | . | / | . | .
CC(C(=O)NCC1CCCCC1)N(C)Cc1ccc(Br)cc1 (stereo unspecified) | . | / | / | /
CN(C)/C=C(\C#N)C(=O)c1cccc(Oc2ccc(Br)cc2)c1 | . | / | / | /
